# ± gives the standard deviation of the averaged measurements. About 6,200 targets were measured; listed, in parts, are those with the largest changes and a random draw of the rest.
# Compound: Nc1ncnc2c1ncn2[C@@H]1O[C@H](COP(=O)(O)OP(=O)(O)NP(=O)(O)O)[C@@H](O)[C@H]1O [adenylyl imidodiphosphate]
# Experiment: NP40-soluble protein abundance relative to vehicle (solubility fold change) (ratio); higher = more soluble protein in presence of AMP-PNP
# How it was run: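 Jurkat crude lysate prepared with a Dounce homogeniser was treated at eight concentrations spanning 0.1 to 10 mM, 10 min at room temperature then 3 min at 37 °C. Solubilisation with 0.8% NP40 and benzonase and ultracentrifugation preceded TMT labelling of the supernatant for LC-MS/MS. Fold change against the detergent-processed vehicle was determined per replicate from vsn-normalised intensities, across three independent experiments.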
# UniProt P05423, sequence (P05423 whole entry): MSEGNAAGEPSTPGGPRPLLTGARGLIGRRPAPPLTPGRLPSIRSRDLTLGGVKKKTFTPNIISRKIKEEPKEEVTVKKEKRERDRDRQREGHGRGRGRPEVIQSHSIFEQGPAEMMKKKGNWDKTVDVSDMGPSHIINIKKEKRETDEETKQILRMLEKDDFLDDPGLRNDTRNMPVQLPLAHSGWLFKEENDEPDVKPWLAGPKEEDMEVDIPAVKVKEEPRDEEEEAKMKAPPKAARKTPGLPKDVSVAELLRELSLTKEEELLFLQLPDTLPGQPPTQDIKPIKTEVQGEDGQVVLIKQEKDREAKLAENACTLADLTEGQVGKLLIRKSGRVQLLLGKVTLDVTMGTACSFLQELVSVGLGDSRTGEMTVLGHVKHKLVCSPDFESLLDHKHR
# UniProt P55060, sequence (P55060 whole entry): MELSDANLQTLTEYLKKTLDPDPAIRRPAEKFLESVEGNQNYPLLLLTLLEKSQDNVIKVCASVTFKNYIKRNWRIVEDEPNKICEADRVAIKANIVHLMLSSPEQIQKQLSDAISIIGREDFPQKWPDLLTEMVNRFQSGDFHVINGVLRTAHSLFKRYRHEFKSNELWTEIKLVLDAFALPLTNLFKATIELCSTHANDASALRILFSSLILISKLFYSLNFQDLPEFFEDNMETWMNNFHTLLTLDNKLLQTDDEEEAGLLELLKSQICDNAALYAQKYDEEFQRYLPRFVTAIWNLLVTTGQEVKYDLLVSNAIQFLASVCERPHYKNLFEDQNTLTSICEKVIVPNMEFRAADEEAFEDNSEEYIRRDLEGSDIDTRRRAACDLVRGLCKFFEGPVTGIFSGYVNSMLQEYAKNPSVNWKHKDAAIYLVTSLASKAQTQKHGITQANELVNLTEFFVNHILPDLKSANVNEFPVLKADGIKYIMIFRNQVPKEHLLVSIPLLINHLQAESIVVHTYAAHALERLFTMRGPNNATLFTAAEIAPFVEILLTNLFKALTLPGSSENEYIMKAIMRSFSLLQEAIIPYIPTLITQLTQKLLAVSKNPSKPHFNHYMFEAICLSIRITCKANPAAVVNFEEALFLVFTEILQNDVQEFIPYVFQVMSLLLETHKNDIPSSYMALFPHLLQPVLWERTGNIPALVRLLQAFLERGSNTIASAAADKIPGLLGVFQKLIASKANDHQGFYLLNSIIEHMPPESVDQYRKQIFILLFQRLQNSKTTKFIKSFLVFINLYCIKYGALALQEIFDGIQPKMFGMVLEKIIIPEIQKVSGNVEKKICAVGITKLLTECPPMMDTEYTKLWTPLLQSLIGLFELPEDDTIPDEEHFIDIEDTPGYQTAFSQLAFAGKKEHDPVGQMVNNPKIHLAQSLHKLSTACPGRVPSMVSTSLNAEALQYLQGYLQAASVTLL
# UniProt P38935, sequence (P38935 whole entry): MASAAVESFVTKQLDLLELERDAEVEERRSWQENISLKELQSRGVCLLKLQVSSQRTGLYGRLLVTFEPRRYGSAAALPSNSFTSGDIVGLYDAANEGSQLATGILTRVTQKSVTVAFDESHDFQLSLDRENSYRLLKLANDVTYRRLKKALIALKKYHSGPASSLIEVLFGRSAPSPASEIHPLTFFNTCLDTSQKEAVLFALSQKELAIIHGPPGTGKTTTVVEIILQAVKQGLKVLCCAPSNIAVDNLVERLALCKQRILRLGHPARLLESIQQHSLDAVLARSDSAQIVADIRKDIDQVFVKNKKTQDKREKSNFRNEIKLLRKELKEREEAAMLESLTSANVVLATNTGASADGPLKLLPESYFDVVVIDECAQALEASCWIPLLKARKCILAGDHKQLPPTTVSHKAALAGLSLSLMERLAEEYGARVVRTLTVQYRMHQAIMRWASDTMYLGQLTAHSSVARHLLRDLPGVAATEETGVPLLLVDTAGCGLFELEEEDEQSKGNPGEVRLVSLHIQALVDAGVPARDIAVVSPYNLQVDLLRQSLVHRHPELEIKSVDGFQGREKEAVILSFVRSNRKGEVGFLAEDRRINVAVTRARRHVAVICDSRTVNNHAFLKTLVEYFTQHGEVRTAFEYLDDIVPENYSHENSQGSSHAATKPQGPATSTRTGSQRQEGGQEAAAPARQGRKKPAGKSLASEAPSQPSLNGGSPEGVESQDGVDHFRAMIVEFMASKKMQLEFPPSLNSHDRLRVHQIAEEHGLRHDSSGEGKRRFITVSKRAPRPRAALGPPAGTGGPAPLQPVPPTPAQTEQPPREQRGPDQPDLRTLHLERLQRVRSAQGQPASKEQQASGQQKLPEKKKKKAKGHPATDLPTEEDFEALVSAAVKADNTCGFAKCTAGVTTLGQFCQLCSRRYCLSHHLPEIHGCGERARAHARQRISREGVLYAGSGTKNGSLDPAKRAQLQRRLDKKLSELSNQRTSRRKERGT
# UniProt O76071, sequence (O76071 whole entry): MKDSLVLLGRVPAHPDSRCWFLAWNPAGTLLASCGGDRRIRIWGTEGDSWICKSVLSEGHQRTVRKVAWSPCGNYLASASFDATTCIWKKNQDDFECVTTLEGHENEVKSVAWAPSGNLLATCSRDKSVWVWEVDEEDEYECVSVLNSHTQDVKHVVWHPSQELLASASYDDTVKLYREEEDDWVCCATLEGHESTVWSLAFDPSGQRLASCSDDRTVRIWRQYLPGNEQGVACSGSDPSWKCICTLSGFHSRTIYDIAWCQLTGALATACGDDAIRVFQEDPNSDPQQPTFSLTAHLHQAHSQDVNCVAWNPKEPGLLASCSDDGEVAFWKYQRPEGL
# UniProt P42696, sequence (P42696 whole entry): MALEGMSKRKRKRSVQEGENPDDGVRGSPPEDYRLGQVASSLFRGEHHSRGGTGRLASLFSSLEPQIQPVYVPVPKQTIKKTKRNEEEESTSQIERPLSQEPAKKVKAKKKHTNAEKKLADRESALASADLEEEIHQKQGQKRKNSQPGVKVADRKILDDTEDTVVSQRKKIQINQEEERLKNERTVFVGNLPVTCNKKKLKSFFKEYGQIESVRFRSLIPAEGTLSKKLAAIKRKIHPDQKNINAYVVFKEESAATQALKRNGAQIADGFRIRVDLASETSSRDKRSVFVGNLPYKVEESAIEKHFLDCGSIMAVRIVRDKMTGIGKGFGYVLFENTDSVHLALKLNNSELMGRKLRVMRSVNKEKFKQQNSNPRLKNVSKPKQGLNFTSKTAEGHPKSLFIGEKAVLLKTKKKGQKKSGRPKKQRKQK
# UniProt P36405, sequence (P36405 whole entry): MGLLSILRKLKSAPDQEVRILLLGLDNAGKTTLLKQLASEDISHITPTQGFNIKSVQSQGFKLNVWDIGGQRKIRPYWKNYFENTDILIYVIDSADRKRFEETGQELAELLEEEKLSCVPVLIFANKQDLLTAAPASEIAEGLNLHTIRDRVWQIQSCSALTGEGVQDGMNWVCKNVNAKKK
# UniProt P55160, sequence (P55160 whole entry): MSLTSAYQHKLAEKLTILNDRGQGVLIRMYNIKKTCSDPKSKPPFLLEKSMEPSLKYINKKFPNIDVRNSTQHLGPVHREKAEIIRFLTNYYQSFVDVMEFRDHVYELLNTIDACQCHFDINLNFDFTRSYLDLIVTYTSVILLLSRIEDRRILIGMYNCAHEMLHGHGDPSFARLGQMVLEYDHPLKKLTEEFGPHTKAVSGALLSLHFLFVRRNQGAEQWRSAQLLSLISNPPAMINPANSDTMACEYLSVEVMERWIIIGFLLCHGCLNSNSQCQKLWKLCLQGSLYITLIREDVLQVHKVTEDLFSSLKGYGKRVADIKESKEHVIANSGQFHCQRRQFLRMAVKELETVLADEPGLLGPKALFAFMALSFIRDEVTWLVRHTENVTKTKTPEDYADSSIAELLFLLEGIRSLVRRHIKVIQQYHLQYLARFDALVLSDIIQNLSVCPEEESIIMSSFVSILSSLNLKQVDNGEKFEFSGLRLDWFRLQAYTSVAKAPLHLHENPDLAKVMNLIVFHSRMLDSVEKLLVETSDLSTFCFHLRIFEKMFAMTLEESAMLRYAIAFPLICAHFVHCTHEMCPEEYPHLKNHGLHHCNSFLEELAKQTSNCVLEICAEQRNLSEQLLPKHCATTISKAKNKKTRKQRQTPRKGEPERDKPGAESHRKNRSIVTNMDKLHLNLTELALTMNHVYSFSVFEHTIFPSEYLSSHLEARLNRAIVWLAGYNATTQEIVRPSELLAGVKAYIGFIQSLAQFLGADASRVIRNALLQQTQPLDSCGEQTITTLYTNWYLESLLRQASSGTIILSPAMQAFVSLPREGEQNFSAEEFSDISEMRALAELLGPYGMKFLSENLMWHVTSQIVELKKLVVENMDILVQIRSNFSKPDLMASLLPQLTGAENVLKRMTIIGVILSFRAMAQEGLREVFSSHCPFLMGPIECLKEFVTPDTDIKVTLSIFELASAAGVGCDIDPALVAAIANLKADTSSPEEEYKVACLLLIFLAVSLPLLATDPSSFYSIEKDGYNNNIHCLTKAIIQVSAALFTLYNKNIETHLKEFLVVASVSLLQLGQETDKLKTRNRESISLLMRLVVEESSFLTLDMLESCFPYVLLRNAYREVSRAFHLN
# UniProt P16083, sequence (P16083 whole entry, one chain of several): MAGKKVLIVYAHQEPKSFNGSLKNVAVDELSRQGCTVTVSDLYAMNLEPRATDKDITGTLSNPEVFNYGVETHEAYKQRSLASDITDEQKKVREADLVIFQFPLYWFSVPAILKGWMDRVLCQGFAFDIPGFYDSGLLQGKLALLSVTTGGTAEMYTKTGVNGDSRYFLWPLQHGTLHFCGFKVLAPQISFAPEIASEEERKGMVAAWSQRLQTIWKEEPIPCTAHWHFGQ
# UniProt O75531, sequence (O75531 whole entry): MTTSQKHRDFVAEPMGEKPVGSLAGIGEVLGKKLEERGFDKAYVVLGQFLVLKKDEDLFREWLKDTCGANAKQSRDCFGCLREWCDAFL
# UniProt P05114, sequence (P05114 whole entry): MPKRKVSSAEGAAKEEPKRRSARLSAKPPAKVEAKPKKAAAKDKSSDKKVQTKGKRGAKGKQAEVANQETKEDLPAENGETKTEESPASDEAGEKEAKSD
# UniProt P18859, sequence (P18859 whole entry, one chain of several): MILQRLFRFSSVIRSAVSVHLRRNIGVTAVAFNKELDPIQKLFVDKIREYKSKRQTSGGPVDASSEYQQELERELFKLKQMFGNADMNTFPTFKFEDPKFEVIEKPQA
Target,NP40-soluble protein abundance (concentration: 1mM),NP40-soluble protein abundance (concentration: 2mM),NP40-soluble protein abundance (concentration: 4mM),NP40-soluble protein abundance (concentration: 6mM),NP40-soluble protein abundance (concentration: 8mM),NP40-soluble protein abundance (concentration: 10mM)
TPM4 (UniProt P67936),1.21 ± 0.19,1.42 ± 0.15,1.27 ± 0.3,1.35 ± 0.3,1.44 ± 0.047,1.24 ± 0.16
UniProt P49005|F8W8R3,0.977 ± 0.021,0.947 ± 0.059,0.973 ± 0.027,0.929 ± 0.011,0.9339 ± 0.0057,0.925 ± 0.037
UniProt P36402-5,0.952 ± 0.025,0.984 ± 0.03,0.924 ± 0.046,0.876 ± 0.025,0.8484 ± 0.0036,0.837 ± 0.015
GCLC (UniProt P48506),0.993 ± 0.027,0.928 ± 0.043,0.976 ± 0.033,0.941 ± 0.014,0.963 ± 0.029,0.922 ± 0.02
UniProt Q01826|Q01826-2,1.03 ± 0.033,1.07 ± 0.05,1.03 ± 0.051,0.985 ± 0.037,0.985 ± 0.026,1.01 ± 0.05
NCKAP1L (UniProt P55160),0.975 ± 0.021,0.905 ± 0.085,0.955 ± 0.027,0.955 ± 0.072,0.975 ± 0.046,0.914 ± 0.037
HMGN1 (UniProt P05114),1.23 ± 0.1,1.36 ± 0.18,1.28 ± 0.074,1.57 ± 0.15,1.54 ± 0.16,1.89 ± 0.36
POLR1A (UniProt O95602),1 ± 0.017,1 ± 0.086,1.07 ± 0.1,1.08 ± 0.12,1.07 ± 0.14,1.11 ± 0.14
POLR3D (UniProt P05423),0.982 ± 0.017,1.01 ± 0.02,0.993 ± 0.035,0.961 ± 0.041,0.971 ± 0.037,0.998 ± 0.065
METAP1 (UniProt P53582),1.05 ± 0.046,1.06 ± 0.081,1.16 ± 0.071,1.31 ± 0.046,1.37 ± 0.061,1.38 ± 0.074
BANF1 (UniProt O75531),2.32 ± 0.38,2.76 ± 0.16,3 ± 0.25,3.73 ± 0.25,4.03 ± 0.2,4.25 ± 0.21
UniProt P60866|P60866-2,0.932 ± 0.061,0.906 ± 0.058,0.883 ± 0.13,0.91 ± 0.04,0.889 ± 0.043,0.929 ± 0.13
SFPQ (UniProt P23246),1.15 ± 0.054,1.25 ± 0.076,1.41 ± 0.12,1.68 ± 0.26,1.75 ± 0.28,2.02 ± 0.41
UniProt P55060|P55060-3,1 ± 0.012,1.02 ± 0.11,0.987 ± 0.032,1.01 ± 0.04,0.985 ± 0.027,1.02 ± 0.04
CIAO1 (UniProt O76071),1.02 ± 0.021,0.986 ± 0.024,1.01 ± 0.053,1.01 ± 0.044,1 ± 0.021,0.978 ± 0.028
FASN (UniProt P49327),0.959 ± 0.021,0.874 ± 0.091,0.941 ± 0.026,0.913 ± 0.026,0.917 ± 0.035,0.896 ± 0.036
IGHMBP2 (UniProt P38935),1.17 ± 0.014,1.16 ± 0.05,1.22 ± 0.083,1.26 ± 0.086,1.33 ± 0.06,1.42 ± 0.12
UniProt P52948|P52948-2|P52948-5|P52948-6,1.07 ± 0.047,1.1 ± 0.015,1.13 ± 0.018,1.22 ± 0.056,1.28 ± 0.02,1.417 ± 0.011
UniProt P16083|Q5TD07,1.02 ± 0.02,0.982 ± 0.074,0.988 ± 0.034,0.991 ± 0.02,0.993 ± 0.04,0.982 ± 0.052
ARL3 (UniProt P36405),0.9899 ± 0.0033,0.945 ± 0.031,0.995 ± 0.048,0.988 ± 0.052,1.03 ± 0.041,0.99 ± 0.042
UniProt P61289|P61289-2,0.983 ± 0.064,0.955 ± 0.12,0.808 ± 0.23,0.886 ± 0.17,0.999 ± 0.037,0.968 ± 0.1
UniProt P05771|P05771-2,1.05 ± 0.019,1.03 ± 0.016,1.04 ± 0.029,1.04 ± 0.012,1.05 ± 0.017,1.04 ± 0.03
VASP (UniProt P50552),1.02 ± 0.03,1.09 ± 0.078,1.03 ± 0.033,1.01 ± 0.015,0.999 ± 0.046,0.9961 ± 0.0094
RBM34 (UniProt P42696),1.07 ± 0.069,1.12 ± 0.044,1.15 ± 0.082,1.23 ± 0.12,1.23 ± 0.12,1.36 ± 0.16
UniProt O96028|O96028-3|O96028-5,1.08 ± 0.034,1.16 ± 0.026,1.23 ± 0.033,1.32 ± 0.044,1.35 ± 0.03,1.47 ± 0.059
YBX1 (UniProt P67809),0.986 ± 0.088,1.22 ± 0.36,1.07 ± 0.12,1.23 ± 0.072,1.21 ± 0.031,1.34 ± 0.067
VPS26A (UniProt O75436),0.946 ± 0.045,0.861 ± 0.062,0.895 ± 0.019,0.872 ± 0.032,0.931 ± 0.046,0.829 ± 0.02
UniProt P33981|P33981-2,1.04 ± 0.027,1.021 ± 0.0069,1.05 ± 0.033,1.018 ± 0.01,1.02 ± 0.034,1.03 ± 0.036
UniProt Q13105|Q13105-2|Q13105-3,1.01 ± 0.06,1.011 ± 0.0042,1.03 ± 0.028,1.04 ± 0.057,1.04 ± 0.051,1.07 ± 0.072
UniProt P18859|P18859-2|A8MUH2,0.948 ± 0.053,0.899 ± 0.032,0.867 ± 0.062,0.834 ± 0.05,0.825 ± 0.063,0.857 ± 0.026

# Source: the supplement of paper PMC6411743
